Source: PubChem (National Center for Advancing Translational Sciences (NCATS))
HT1080-NT tox: kills 2HG-producing HT-1080-NT fibrosarcoma cells; HT-1080-NT fibrosarcoma viability, CellTiter-Glo ATP luminescence, 48 h; Potency, µM (series often up to 46.1 µM), without a hit: at the top dose activity, negative = less viability, hits mostly cytotoxic; 1.6% of 360,000 active; AID 686970;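 further: NT is the 2HG producing partner of a matched IDH1 knockdown line; potency means the concentration at half of the fitted maximal effect; 0% = DMSO-treated cells and -100% = media-only wells without cells; nearly all actives have a fitted effect of over 55% in size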
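750 cells/well, RPMI + 5% FBS; 2 h settle, compound pin-transfer, 48 h at 37 degrees C. CellTiter-Glo 10 min RT, luminescence. Normalized to DMSO and media-only wells.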
ALOX12 inh: inhibitors of human 12S-lipoxygenase ALOX12; P18054; Potency, µM (series often up to 108 µM), inactives show at the top dose activity change, negative = inhibition, usual class: inhibitors; 1.1% of 580,000 active; AID 1671190; purified 12hLO, xylenol orange hydroperoxide absorbance; further: potency means the concentration at half of the fitted maximal effect
Target sequence (P18054 whole entry, looked up): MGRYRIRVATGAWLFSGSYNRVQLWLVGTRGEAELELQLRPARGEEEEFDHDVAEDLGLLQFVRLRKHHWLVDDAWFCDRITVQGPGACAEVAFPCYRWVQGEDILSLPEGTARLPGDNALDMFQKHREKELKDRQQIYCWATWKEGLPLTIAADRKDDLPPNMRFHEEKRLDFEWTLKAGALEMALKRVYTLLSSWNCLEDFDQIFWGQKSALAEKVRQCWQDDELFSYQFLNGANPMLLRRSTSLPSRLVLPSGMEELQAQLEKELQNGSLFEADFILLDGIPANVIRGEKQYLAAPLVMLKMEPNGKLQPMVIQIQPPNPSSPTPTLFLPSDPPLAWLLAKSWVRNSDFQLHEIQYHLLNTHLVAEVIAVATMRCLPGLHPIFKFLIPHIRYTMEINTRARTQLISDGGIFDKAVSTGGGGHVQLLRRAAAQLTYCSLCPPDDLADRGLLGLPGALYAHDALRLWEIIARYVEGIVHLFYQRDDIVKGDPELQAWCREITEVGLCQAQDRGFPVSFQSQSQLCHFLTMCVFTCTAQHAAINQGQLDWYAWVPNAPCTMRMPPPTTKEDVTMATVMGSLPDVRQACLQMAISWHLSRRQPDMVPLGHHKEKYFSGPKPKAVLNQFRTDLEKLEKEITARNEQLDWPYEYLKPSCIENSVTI
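Purified human 12hLO at 150 nM in 25 mM Hepes, 0.01% Triton X-100, pH 7.0, preincubated 15 min at room temperature with compound. Reaction started with 40 uM arachidonic acid, 30 min at room temperature. Hydroperoxide measured by Fe-xylenol orange, 573/405 nm absorbance ratio.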
TDP1 cell CPT: DT40-hTDP1 cell growth loss with CPT; chicken DT40 Tdp1-/-;hTDP1 cells + 20 nM CPT, ATP luminescence, 48 h; AID 686979; 12% of 420,000 active; Potency, µM (series often up to 46.2 µM), inactives show at the highest dose activity change, negative = growth inhibition, hits mostly inhibitors; further: potency means the concentration at half of the fitted maximal effect; nearly all actives have a fitted effect of over 55% in size
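Cell growth measured by CellTiter-Glo luminescence after a minimum 48 h, 37 C compound exposure with 20 nM CPT in Tdp1-knockout DT40 cells stably expressing hTDP1, seeded 400/well; qHTS titration format.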
TDP1 cell noCPT: qHTS for Inhibitors of human tyrosyl-DNA phosphodiesterase 1 (TDP1): qHTS in cells in absence of CPT | Potency, µM (titrated, usually from 46.2 µM), inactives show top-dose activity change, negative = growth inhibition, usual class: inhibitors | 15% of 420,000 active | DT40 Tdp1-/- hTDP1 cells, no CPT, ATP luminescence, 48 h | AID 686978, 2013; further: potency means the concentration at half of the fitted maximal effect; nearly all actives have a fitted effect of over 55% in size
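Stably hTDP1-transfected Tdp1-null chicken DT40 cells were treated with library compounds minus camptothecin and grown for at least 48 hr at 37 °C, after which cellular ATP was quantified by luminescence.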
HT1080 IDH1KD tx: kills HT-1080 cells with IDH1 knockdown. HT-1080 IDH1 knockdown viability, ATP luminescence, 48 h. Potency, µM (titrated, usually from 46.1 µM), inactives show top-dose activity, negative = toxicity, actives largely listed as cytotoxic. 2% of 360,000 active;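 further: potency means the concentration at half of the fitted maximal effect; 0% = DMSO wells and -100% = cell-free medium wells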
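Using the IDH1-knockdown HT-1080 line run in the same batch and compound series as the NT line, viability after 48 h at 37 °C was determined by CellTiter-Glo luminescence and expressed as % activity.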
IL-1B inflam inh: inhibitors of inflammasome signaling (IL-1 beta secretion) | THP-1 LPS/ATP IL-1B secretion, AlphaLISA, 16 h; active compounds read low | AID 743279 | activity change, % at 57.5 µM | 4.7% of 360,000 active; in the data active means activity change below about -50%; inconclusive means mostly about -30% to -49%
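THP-1 cells pretreated 1 hr with compounds (up to 57.5 uM final), then stimulated with LPS (250 ng/mL final) plus ATP (1.25 mM final); secreted IL-1B measured by AlphaLISA after 16 hr, decreased signal indicating inhibition.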
* hit, by the source's call; ? = inconclusive; . = no result shown. This is one part of a sample in which hits are shown more often than they occur. Unless noted, the call rests on the fitted dose curve; in most records, active means well fitted curve in the direction sought with a large enough effect; inconclusive means small, poorly fitted or top-dose-only effect, or another doubt; inactive means no such curve, though single readings can be large; an effect the other way counts as inactive or inconclusive. Unless noted, on the % scale 0 is the no-effect control and ±100 the full control effect.

SMILES | HT1080-NT tox | ALOX12 inh | TDP1 cell CPT | TDP1 cell noCPT | HT1080 IDH1KD tx | IL-1B inflam inh
CCN(CC(O)COc1ccc(OCC(O)CN(CC)C2CCCCC2)cc1)C1CCCCC1 (configuration not stated) | -15% | -11% | ? | ? | ? | -66*
CCCCN(CC)CCCNC(=O)Nc1sc2nc3n(c(=O)c2c1C)CCC(C)CC3 (configuration not stated) | . | -9% | ? | 21µM* | . | .
COc1ccc(NC(C)=O)cc1NC(=O)Cn1ccc2c(Cl)cccc21 | . | 1% | . | . | . | .
COc1ccc(CCNC(=O)COC(=O)COc2c(C)cc(C)cc2C)cc1OC | 8% | 331% | -9% | 2% | 4% | 22
S=c1[nH]nc(-c2n[nH]c3c2CCC3)n1/N=C/c1cccc2ccccc12 | . | -61% | . | . | . | .
CCCCc1ccc(/C=C(\C#N)C(N)=S)s1 | -23% | 40µM* | ? | ? | -2% | -25
CCn1cnc2sc(C(=O)N(Cc3ccc(N(C)C)cc3)Cc3ccco3)c(C)c2c1=O | -6% | 6% | ? | ? | -6% | -76*
COc1cccc(OC)c1C(=O)Nc1cccc(-c2nc3cc(Cl)ccc3o2)c1 | . | 0% | . | . | . | .
CCOC(=O)C1CCCN(c2nc3ccccc3nc2C(C#N)C(=O)NCc2ccccc2)C1 (configuration not stated) | 2% | -7% | ? | 9.2µM* | -1% | -5
CC(C)CCNC(=O)c1cc(Sc2ccc(F)cc2F)nc2ccccc12 | . | -18% | ? | ? | . | .
Cc1[nH]c2ccccc2c1C(=O)CN1C(=O)NC2(CC(C)CC(C)(C)C2)C1=O (configuration not stated) | -13% | -13% | 15µM* | ? | -16% | -21
Cc1ccccc1-n1c(SCC(=O)O)nc2sc3c(c2c1=O)CCCC3 | -19% | 0% | -18% | -1% | 2% | 24
O=S(=O)(c1ccccc1)c1nnn2c1nc(NC1CCN(Cc3ccccc3)CC1)c1cc(Cl)ccc12 | -10% | -14% | 7.3µM* | 4.1µM* | 0% | ?
NC(=O)C1=C(c2ccccc2)c2ccccc2C1=O | -21% | ? | 2.9µM* | 5.2µM* | ? | -102*
O=C(NC12CC3CC(CC(C3)C1)C2)C1CC(=O)N(c2ccccc2)C1 (configuration not stated) | -1% | 0% | -19% | -28% | -2% | 13
CCN(C(=O)CSc1nc2ccccc2n1Cc1ccccc1C#N)c1ccccc1 | . | -11% | 15µM* | 13µM* | . | .
OC(CN1CC=C(/C=C/c2ccc(Br)cc2)CC1)c1ccccc1 (configuration not stated) | ? | ? | ? | ? | ? | -73*
CC1CCCCN1C(C)CNC(=S)NCc1ccco1 (configuration not stated) | . | -47% | . | . | . | .
C=CCc1cc(Cl)ccc1OCCN1CC(C)OC(C)C1 (configuration not stated) | -4% | -21% | ? | 21µM* | -3% | 1
C/C=C/CC(C)C(O)C1C(=O)NC(CC)C(=O)N(C)CC(=O)N(C)C(CC(C)C)C(=O)NC(C(C)C)C(=O)N(C)C(CC(C)C)C(=O)NC(C)C(=O)NC(C)C(=O)N(C)C(CC(C)C)C(=O)N(C)C(CC(C)C)C(=O)N(C)C(C(C)C)C(=O)N1C (configuration not stated) | . | -6% | . | . | . | .
Cc1cc(S(=O)(=O)NCCO)c(C(C)C)cc1Br | . | 3% | . | . | . | .
